Mot1-301 SUMO: SUMOylation pathway inhibition by Mot1-301 growth rescue | S. cerevisiae Mot1-301 growth rescue, ATP luminescence, 38.5C; percent above DMSO median, 100 means doubled | actives 1% (n = 320,000) | growth rescue, % at 18.8 µM;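 active = every valid replicate shows activation above 250% relative to neutral control wells; inactive = the rest, any valid replicate at or below 250%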
ALR H2O2 inh: blocks human ALR sulfhydryl oxidase activity; P55789; purified ALR, DTT oxidation, H2O2 HRP-luminol luminescence; inhibition, % (no concentration beside the values); actives 3.8% (n = 290,000); AID 485317;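 active = mean replicate inhibition above about 79%, with every replicate also reaching it, limit read from the data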
Target sequence (P55789 whole entry, looked up): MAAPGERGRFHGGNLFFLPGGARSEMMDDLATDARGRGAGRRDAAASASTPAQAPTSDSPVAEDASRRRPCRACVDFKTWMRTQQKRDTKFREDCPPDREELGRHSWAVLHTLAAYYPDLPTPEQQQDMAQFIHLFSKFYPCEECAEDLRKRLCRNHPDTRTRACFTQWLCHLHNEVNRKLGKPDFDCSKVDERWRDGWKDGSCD
PfM18AAP inh: blocks P. falciparum M18 aspartyl aminopeptidase | recombinant PfM18AAP, H-Glu-NHMec fluorogenic cleavage | inhibition, % at 7.35 µM | actives 1.2% (n = 290,000);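 active = inhibition above the campaign mean inhibition over all tested compounds plus 3 SD, cut at about 28% in these data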
HIF act: HIF pathway transcriptional activation; U2OS HRE-luciferase reporter, luminescence; normalized: DMSO 0%, desferrioxamine 100%; activation, % at 7.5 µM (by protocol); actives 0.32% (n = 300,000); AID 1910;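 active = mean activation of at least 10% of the iron chelator positive control signal, with at least half of replicates also reaching 10%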
Of the large screens only hits and unclear results are named; the others gave an inactive call. Sampled rows, rich in hits. Any-hit rate of the full collection: about 5.3%.

COc1ccc(-n2c(SCC(=O)Nc3cccc4ccccc34)nc(O)cc2=O)cc1	Mot1-301 SUMO 320, ALR H2O2 inh 99
Cn1c(-c2ccc(F)cc2)cnc1NCc1cccc(F)c1	none (no result: ALR H2O2 inh)
Nc1ccc(O)c2ccccc12	ALR H2O2 inh inconclusive (no result: PfM18AAP inh)
Oc1ccccc1-c1cc(-c2ccccc2)n[nH]1	Mot1-301 SUMO 338 (no result: PfM18AAP inh, HIF act)
Clc1nnc(N/N=C/c2ccccc2)c2ccccc12	none
CCCCc1nnc(NC(=O)CSc2nc(=O)cc(N)n2-c2cccc(C)c2)s1	ALR H2O2 inh 98 (no result: Mot1-301 SUMO)
COc1ccc(OCC(=O)NC(=S)Nc2ccc(S(=O)(=O)Nc3cc(C)on3)cc2)cc1	none
COc1ccc(NC(C)=O)cc1S(=O)(=O)NC(C)c1ccc(-n2ccnc2)cc1 (configuration not stated)	none (no result: PfM18AAP inh, HIF act)
Cc1ccc(-n2c(Cl)c(Cl)nc(Cl)c2=O)cc1	ALR H2O2 inh 97 (no result: HIF act)
O=C(Nc1ccc(S(=O)(=O)N2CCCC2)cc1)C1CC(=O)N(CCc2ccc(F)cc2)C1 (configuration not stated)	none (no result: PfM18AAP inh, HIF act)
CCNc1ccc(C(=O)OCC)cc1NC(=O)c1cccc(N(C)C)c1	none
O=c1c(C(c2ccc(Cl)cc2)c2c(O)nc3n(c2=O)CCS3)c(O)nc2n1CCS2	ALR H2O2 inh 98
O=C(CSc1nnc(-c2ccc(O)cc2)n1Cc1ccco1)c1cccs1	ALR H2O2 inh 99.4
C[C@@H]1COC(=O)[C@H](CC(=O)OC(C)(C)C)C/C=C\C[C@@H](CC(=O)N[C@H](CO)Cc2ccccc2)C(=O)N1	none (no result: PfM18AAP inh, HIF act)
O=C(COC(=O)C1CC(=O)N(Cc2ccccc2)C1)Nc1ccc(Cl)cc1F (configuration not stated)	none (no result: ALR H2O2 inh)
Cc1c(C(=O)NC(c2ccccn2)C(F)(F)F)oc2c(F)cccc12 (configuration not stated)	none
CC(Cc1ccccc1)N1C(=O)c2cccc([N+](=O)[O-])c2C1=O (configuration not stated)	none
Cc1ccc(-n2c(-c3cnccn3)n[nH]c2=S)cc1	ALR H2O2 inh 88 (no result: Mot1-301 SUMO)
COc1ccccc1C1CCN(Cc2ccc(C)cc2)CC1	none
CSc1ccccc1OCc1cc(C(=O)NCCC2=CCCCC2)no1	none
Cc1ccc(C(C)C)cc1OCCCCN1CCCC1	Mot1-301 SUMO 320 (no result: ALR H2O2 inh)
S=c1[nH]nc(-c2n[nH]c3c2CCC3)n1/N=C/C=C/c1ccco1	ALR H2O2 inh 97
O=C(CCN1C(=O)/C(=C/c2ccc(F)cc2)SC1=S)N[C@@H](CO)Cc1ccccc1	none
NC(=O)C1CCN(c2ccc(S(=O)(=O)N3CCC(Cc4ccccc4)CC3)cn2)CC1	none (no result: ALR H2O2 inh)
CC(Sc1nnc(COc2ccc([N+](=O)[O-])cc2)n1-c1ccccc1)C(=O)O (configuration not stated)	none
Cc1nnc(SCC(=O)c2ccccc2)n1Cc1ccccc1	ALR H2O2 inh 85
O=C(N/N=C/c1cc(Br)cc(Cl)c1O)c1ccc2c(c1)OCO2	HIF act 19 (no result: PfM18AAP inh)
O=C(c1cccnc1)N1CCN(c2ccccc2Cl)CC1	none
O=C(COC(=O)c1cncc(Br)c1)NCc1ccco1	Mot1-301 SUMO 414
CC(c1ccco1)N(C(=O)c1ccccc1NS(=O)(=O)c1cc([N+](=O)[O-])ccc1Cl)c1ccccn1 (configuration not stated)	Mot1-301 SUMO 402.2
O=C(CCN1CCN(c2ccc(Cl)cc2)CC1)Nc1ccccc1F	ALR H2O2 inh 88
COc1ccc(N2CCN(C(=O)CN3C(=O)NC4(CCCc5ccccc54)C3=O)CC2)cc1 (configuration not stated)	none (no result: PfM18AAP inh)
C=C1C[C@H](O)[C@@H]2[C@H](OC(=O)[C@H]2C)[C@H]2[C@H](C)[C@@H](O)C[C@@H]12	none (no result: PfM18AAP inh, HIF act)
COc1ccc(NC(=O)CSc2nnc(C)n2Cc2ccccc2)cc1	none
CN1C=CC=C/C1=C1/SC(=S)N(Cc2ccccc2)C1=O	ALR H2O2 inh 99
CC(=O)N1CCc2cc(S(=O)(=O)N3CCc4ccccc43)ccc21	none
COc1ccc(N2CCN(c3ccc(C(=O)O)cc3[N+](=O)[O-])CC2)cc1	ALR H2O2 inh 79
COC(=O)CCCC1=CC2=CC(=O)C(C)(OC(=O)c3cccs3)C(=O)C2=CN1C1CC1 (configuration not stated)	none (no result: PfM18AAP inh)
COc1cc(/C=C/c2sc3ccccc3[n+]2CCCS(=O)(=O)[O-])ccc1O	ALR H2O2 inh 99
CC(C)NCc1c(O)c(Br)cc2oc3c(c12)CCCC3	none (no result: Mot1-301 SUMO, ALR H2O2 inh, HIF act)
CC(=O)NN1C(=O)/C(=C\c2ccc(C)cc2)SC1=S	none
COc1ccc(OC)c(Cc2nnc(CCC(=O)N3CCN(C4CCCC4)CC3)o2)c1	none
Nc1nc2ccc(S(=O)(=O)N3CCCCC3)cc2s1	ALR H2O2 inh 98
O=C(Cc1ccccc1[N+](=O)[O-])NCCCc1ccccc1	none
COc1ccc(/C=N/Nc2ccccn2)c(OC)c1OC	ALR H2O2 inh 99
Cc1cccc(OCc2nnc(SC(C)C(=O)O)n2-c2ccccc2)c1 (configuration not stated)	none
O=C(CSc1nnc(-c2ccc(O)cc2)n1Cc1ccco1)c1ccccc1	ALR H2O2 inh 94.0
CC(C)CNC(=O)COC(=O)c1cc(S(=O)(=O)N2CCCCC2)ccc1N1CCOCC1	Mot1-301 SUMO 277
COCCN(C(=O)COC(=O)c1ccc(C)s1)c1c(N)n(Cc2ccccc2)c(=O)[nH]c1=O	none (no result: PfM18AAP inh)
COCCSc1ccccc1C(=O)NCc1ccco1	PfM18AAP inh 30
CCN1C(=O)[C@H]2[C@@H](c3ccc(Cl)cc3)N3C(=O)CN(CCOC)C(=O)[C@@]3(Cc3ccccc3)[C@H]2C1=O	none
O=C(CNCc1cccs1)Nc1ccc(N2CCCCCC2)cc1	ALR H2O2 inh 99
[O-]/C(=C(\C(=S)Nc1cccc2ccccc12)[n+]1ccccc1)c1cccs1	HIF act 55
CCCc1nnc(SCC(=O)N2CCCCC2)n1CCCOC	none
Oc1cccc(C(Nc2nccs2)c2ccc3cccnc3c2O)c1 (configuration not stated)	HIF act 35 (no result: ALR H2O2 inh)
COc1ccc(OC)c(NS(=O)(=O)c2ccc(NC(C)=O)cc2)c1	Mot1-301 SUMO 273 (no result: ALR H2O2 inh)
CCC(C)[C@H](N)c1nnc(SCC(=O)c2ccc(Cl)cc2)o1 (some centres not stated)	ALR H2O2 inh 98
CSc1ccc(/C=N/n2c(Cc3ccc(Br)cc3)n[nH]c2=S)cc1	none
CC1CCN(Cc2ccc(NC(=O)CC3Oc4ccccc4NC3=O)cc2)CC1 (configuration not stated)	ALR H2O2 inh 92 (no result: HIF act)
CCOC(=O)c1c(NC(=S)Nc2ccccc2)sc2c1CCN(CCc1ccccc1)C2	none (no result: HIF act)
CCCCCC(=O)NNC(=S)NC(=O)c1ccc([N+](=O)[O-])cc1	ALR H2O2 inh 88.3, PfM18AAP inh 31.3 (no result: Mot1-301 SUMO)
O=C(Nc1ccsc1C(=O)O)c1ccc(Cl)cc1	ALR H2O2 inh 96.9
CC(=O)N1CCc2ccc(S(=O)(=O)N3CC(C)OC(C)C3)cc21 (configuration not stated)	none
CC(=O)Nc1ccc(N2CCCCC2)c(C(=O)Nc2cccc(C)c2)c1	ALR H2O2 inh 97
O=C(O)c1cccc(-n2c(/C=C/c3ccccc3)nc3ccccc3c2=O)c1	ALR H2O2 inh 78.2
CC(C)CCNC(=O)CN(C(=O)CCC(=O)Nc1nccs1)c1ccc2c(c1)OCCO2	none

Bioassay records: PubChem BioAssay, several laboratories
